“And” between values parts separate entries of the source, which are not always exact repeats. Identical values can stand only once.

The target of the first experiment is Hexose transporter 1 (Plasmodium falciparum) (UniProt O97467). The experiment is described as follows: ST_JUDE_LEISH: Cytotoxicity at 2uM final concentration against transgenic Leishmania Mexicana promastigotes LmPfHT that are glucose transport deficient and complemented with the Plasmodium falciparum hexose transporter. Activity is measured by DNA content using SYBR green in vitro. In kind it is functional.
One may read the inhibition as the relative decrease from the control value, in per cent. With `Cn1nccc1C(=O)NCCNCc1ccc(-c2ccc(-c3nc4cc(C(F)(F)F)ccc4[nH]3)s2)cc1`, the inhibition is -0.52%.
Turning to `CCOc1cccc(C(=O)Nc2cccc(CN3CCCN(Cc4ccc(O)cc4)CC3)c2)c1`, the inhibition came to 3.14%.
With `CC(C)Oc1cc2c(cc1NS(=O)(=O)c1ccc(-c3ccc(Cl)s3)cc1F)CCN(C)CC2`, the inhibition came out at 5.23%.
On the same count and under the same terms, next, `Cc1cc(NC(=O)c2ccco2)ccc1OC1CCN(Cc2ccc(F)cc2)C1` (stereo not given): 0.21%; `CC(=O)c1ccc(NC(=O)Nc2ccc(N(C)c3ccnc(NC4CC4)n3)cc2)cc1`: -3.95%.
On the same count and under the same terms, next, `Nc1ccc(-c2nc3cc(Oc4ccc5[nH]c(-c6ccc(N)cc6)nc5c4)ccc3[nH]2)cc1`: 0.6%.
Same read-out and setting: next, `O=C(Cc1c[nH]cn1)Nc1ccc(-c2cccc(-c3nc4cc(F)ccc4[nH]3)c2)cc1`: 4.07%; `NC(=O)c1cccc(Nc2nccc(Nc3ccc(Oc4cccc(Cl)c4)c(Cl)c3)n2)c1`: 9.87%.
`COc1cc2c(cc1N1CCN(C)CC1)N(C(=O)Nc1ccc(-c3ccncc3)c(Cl)c1Cl)CC2`: the inhibition turned out to be 0.34%.
As to `CC(C)(C)c1ccc(CN2CCC(NC(=O)c3ccc(-c4cccc(F)c4)s3)CC2)cc1`, the inhibition is -2.33%.
The same measure, in the same setting: next, `C=C[C@H]1CN2CC[C@H]1C[C@H]2[C@H](O)c1ccnc2ccc(OC)cc12`: 6.11% and -3.17% and 2.26%; `CN(C)CCn1c(N)c(-c2nc3ccccc3s2)c2nc(C#N)c(C#N)nc21`: 1.76%; `CCCC(CNCc1cccc(C)c1)CNc1cc(=O)c2ccccc2[nH]1` (stereo not given): 11.9%.
Same read-out and setting: next, `Clc1cccc(C=NNc2ccnc3cc(Cl)ccc23)c1`: -2.17%; `O=C(c1ccc([N+](=O)[O-])o1)N1CCC(Cc2ccc(C(F)(F)F)cc2)CC1`: 22.5%; `Cc1ccc(NC(=O)NC2CCN(CCC(NC(=O)Cc3ccccc3)c3ccc(Cl)c(Cl)c3)CC2)cc1` (stereo not given): -2.83%.
In the case of `CS(=O)(=O)c1cccc(-c2cnc(N)c3cc(-c4ccc5c(c4)OCO5)ccc23)c1`, the inhibition was found to be 8.33%.
For `O=C(Nc1ccc(C(=O)Oc2cccc3ccccc23)cc1)N[C@@H](Cc1ccc(O)cc1)C(=O)NC1CCN(Cc2ccc(O)cc2)C1` (stereo not given in full), the inhibition stood at 17.7%.
Same read-out and setting: next, `C=CCc1c(C(=O)NCC23CC4CC(CC(C4)C2)C3)nc2ccccc2c1O`: 0.27%.
Same read-out and setting: next, `CC(C)N1CCC(N(Cc2ccc(-c3ccc(C(F)(F)F)cc3)cc2)C(=O)CCCn2c(CCc3cccc(F)c3F)nc(=O)c3ccccc32)CC1`: 3.92%; `CCc1cc2c3c(N)nc(N)nc3ccc2n1CC`: 58%; `CCNc1cc(C(=O)N[C@@H](Cc2cccc(F)c2)[C@H](O)CNC(C)CCCC(C)C)cc(N2CCCCS2(=O)=O)c1` (stereo not given in full): 2.92%.
As for `Cc1noc(C)c1-c1cccc(CNCc2ccc(-c3cccc(-c4nc5cccc(C)c5[nH]4)c3)cc2)c1`, the inhibition is -2.28%.
Still for that read-out and setting: next, `Cc1ccc(NC(C)C(=O)Nc2ccc(C#N)cc2)cc1S(=O)(=O)N1CCCCC1` (stereo not given): 71.8%; `c1ccc(Oc2cccc(Nc3ccnc4ccccc34)c2)cc1`: 10.4%; `COc1ccc2nccc(C(=O)NC3CCC(CCN4CCc5cc(C#N)ccc5C4)CC3)c2c1` (stereo not given): 5.23%.
Still for that read-out and setting: then `CC1C(c2cccc(Cl)c2)OCC(C)(C)N1C(=O)CCN1CCCCC1` (stereo not given), with -0.69%; and `COc1cc(CNC[C@@H](O)[C@H](Cc2ccccc2)NC(=O)c2cc(OC(C)C)cc(N3CCCCS3(=O)=O)c2)cc(OC)c1`, with 2.12%; and `O=c1cc(NCCCCNCc2cccc(Br)c2)[nH]c2ccccc12`, with 5.07%.
The same measure, in the same setting: next, `COc1cc2ncnc(Nc3ccc(OC(F)(F)c4ccccc4)cc3)c2cc1OC`: 10.8%; `CN1CCN(CC(=O)Nc2ccc(-c3cccc(-c4nc5cc(C(F)(F)F)ccc5[nH]4)c3)cc2)CC1`: 1.68%; `COCCCNc1nc2cc(OC)c(OC)cc2c2nc(-c3ccccc3)nn12`: 1.16%.
In the case of `CS(=O)(=O)c1ccc(CNCc2cccc(-c3ccc(-c4nc5cc(C(F)(F)F)ccc5[nH]4)cc3)c2)cc1`, the inhibition was 5.08%.
The same measure, in the same setting: then `O=C(Nc1ccc(Cl)cc1C(=O)Nc1ccncc1)c1ccc(Cl)cc1Cl`, with 5.88%; and `NCC1(c2nc(-c3ccc(Cl)c(O)c3)c(-c3ccncc3)[nH]2)CCCCC1`, with 2.75%; and `Cc1[nH]c(C)c(-c2ccc(-c3ccc(C(F)(F)F)cc3C(F)(F)F)nc2)c(=O)c1Br`, with -2.4%.
On to `CNC(=O)C1Cc2c([nH]c3c(C)cccc23)C2(N1)C(=O)Nc1ccc(OC(F)(F)F)cc12` (stereo not given), for which the inhibition was 1.59%.
Same read-out and setting: then `FC(F)(F)c1cccc2c(NN=Cc3ccccc3)ccnc12`, with 2.21%.
For the compound `CCC(C)NS(=O)(=O)c1ccc2nc(Nc3ccc(C)cc3)n([C@H](C)C(C)(C)C)c2c1` (stereo not given in full), the inhibition was determined as 0.25%.
Same read-out and setting: next, `CCCCCCOc1ccc(C(=O)N[C@H]2CCN(CCCCCNC(=O)/C=C/c3ccc(Cl)c(Cl)c3)C2)cc1`: -0.9%.

A further experiment deals with Glucose transporter (Leishmania mexicana) (UniProt O61059). Put plainly: ST_JUDE_LEISH: Cytotoxicity at 2uM final concentration against transgenic Leishmania Mexicana promastigotes LmGT2 that are glucose transport deficient and complemented with the L. Mexicana glucose transporter 2. Activity is measured by DNA content using SYBR green in vitro. In kind it is functional.
On to `Cn1nccc1C(=O)NCCNCc1ccc(-c2ccc(-c3nc4cc(C(F)(F)F)ccc4[nH]3)s2)cc1`, for which the inhibition was 0.87%.
Same read-out and setting: then `CCOc1cccc(C(=O)Nc2cccc(CN3CCCN(Cc4ccc(O)cc4)CC3)c2)c1`, with 5.38%; and `CC(C)Oc1cc2c(cc1NS(=O)(=O)c1ccc(-c3ccc(Cl)s3)cc1F)CCN(C)CC2`, with 1.77%.
For `Cc1cc(NC(=O)c2ccco2)ccc1OC1CCN(Cc2ccc(F)cc2)C1` (stereo not given), the inhibition came to 0.41%.
Still for that read-out and setting: next, `CC(=O)c1ccc(NC(=O)Nc2ccc(N(C)c3ccnc(NC4CC4)n3)cc2)cc1`: 0.62%; `Nc1ccc(-c2nc3cc(Oc4ccc5[nH]c(-c6ccc(N)cc6)nc5c4)ccc3[nH]2)cc1`: -0.55%; `O=C(Cc1c[nH]cn1)Nc1ccc(-c2cccc(-c3nc4cc(F)ccc4[nH]3)c2)cc1`: 2.01%.
Turning to `NC(=O)c1cccc(Nc2nccc(Nc3ccc(Oc4cccc(Cl)c4)c(Cl)c3)n2)c1`, the inhibition came out at 7.71%.
Turning to `COc1cc2c(cc1N1CCN(C)CC1)N(C(=O)Nc1ccc(-c3ccncc3)c(Cl)c1Cl)CC2`, the inhibition worked out at 0.64%.
`CC(C)(C)c1ccc(CN2CCC(NC(=O)c3ccc(-c4cccc(F)c4)s3)CC2)cc1`: the inhibition turned out to be 2.67%.
Same read-out and setting: then `C=C[C@H]1CN2CC[C@H]1C[C@H]2[C@H](O)c1ccnc2ccc(OC)cc12`, with -0.01% and 5.72% and -2.15%.
Same read-out and setting: next, `CN(C)CCn1c(N)c(-c2nc3ccccc3s2)c2nc(C#N)c(C#N)nc21`: 3.11%.
Turning to `CCCC(CNCc1cccc(C)c1)CNc1cc(=O)c2ccccc2[nH]1` (stereo not given), the inhibition was determined as 11.9%.
Take `Clc1cccc(C=NNc2ccnc3cc(Cl)ccc23)c1`: the inhibition was -3.26%.
Regarding `O=C(c1ccc([N+](=O)[O-])o1)N1CCC(Cc2ccc(C(F)(F)F)cc2)CC1`, the inhibition turned out to be 0.45%.
Regarding `Cc1ccc(NC(=O)NC2CCN(CCC(NC(=O)Cc3ccccc3)c3ccc(Cl)c(Cl)c3)CC2)cc1` (stereo not given), the inhibition is -3.14%.
Still for that read-out and setting: next, `CS(=O)(=O)c1cccc(-c2cnc(N)c3cc(-c4ccc5c(c4)OCO5)ccc23)c1`: 7.36%; `O=C(Nc1ccc(C(=O)Oc2cccc3ccccc23)cc1)N[C@@H](Cc1ccc(O)cc1)C(=O)NC1CCN(Cc2ccc(O)cc2)C1` (stereo not given in full): 17.4%.
On to `C=CCc1c(C(=O)NCC23CC4CC(CC(C4)C2)C3)nc2ccccc2c1O`, for which the inhibition came to 3.24%.
On the same count and under the same terms, next, `CC(C)N1CCC(N(Cc2ccc(-c3ccc(C(F)(F)F)cc3)cc2)C(=O)CCCn2c(CCc3cccc(F)c3F)nc(=O)c3ccccc32)CC1`: 6.72%; `CCc1cc2c3c(N)nc(N)nc3ccc2n1CC`: 39.4%; `CCNc1cc(C(=O)N[C@@H](Cc2cccc(F)c2)[C@H](O)CNC(C)CCCC(C)C)cc(N2CCCCS2(=O)=O)c1` (stereo not given in full): 1.42%.
The same measure, in the same setting: then `Cc1noc(C)c1-c1cccc(CNCc2ccc(-c3cccc(-c4nc5cccc(C)c5[nH]4)c3)cc2)c1`, with -4.14%.
For the compound `Cc1ccc(NC(C)C(=O)Nc2ccc(C#N)cc2)cc1S(=O)(=O)N1CCCCC1` (stereo not given), the inhibition was found to be 58.8%.
In the case of `c1ccc(Oc2cccc(Nc3ccnc4ccccc34)c2)cc1`, the inhibition came to 3.97%.
On to `COc1ccc2nccc(C(=O)NC3CCC(CCN4CCc5cc(C#N)ccc5C4)CC3)c2c1` (stereo not given), for which the inhibition came to 6.71%.
On the same count and under the same terms, next, `CC1C(c2cccc(Cl)c2)OCC(C)(C)N1C(=O)CCN1CCCCC1` (stereo not given): -1.56%.
The same measure, in the same setting: then `COc1cc(CNC[C@@H](O)[C@H](Cc2ccccc2)NC(=O)c2cc(OC(C)C)cc(N3CCCCS3(=O)=O)c2)cc(OC)c1`, with 1.3%; and `O=c1cc(NCCCCNCc2cccc(Br)c2)[nH]c2ccccc12`, with 3.39%; and `COc1cc2ncnc(Nc3ccc(OC(F)(F)c4ccccc4)cc3)c2cc1OC`, with 7.93%.
The same measure, in the same setting: next, `CN1CCN(CC(=O)Nc2ccc(-c3cccc(-c4nc5cc(C(F)(F)F)ccc5[nH]4)c3)cc2)CC1`: -1.43%; `COCCCNc1nc2cc(OC)c(OC)cc2c2nc(-c3ccccc3)nn12`: 0.85%; `CS(=O)(=O)c1ccc(CNCc2cccc(-c3ccc(-c4nc5cc(C(F)(F)F)ccc5[nH]4)cc3)c2)cc1`: 3.3%.
On to `O=C(Nc1ccc(Cl)cc1C(=O)Nc1ccncc1)c1ccc(Cl)cc1Cl`, for which the inhibition was found to be 5.53%.
Turning to `NCC1(c2nc(-c3ccc(Cl)c(O)c3)c(-c3ccncc3)[nH]2)CCCCC1`, the inhibition amounted to 0.55%.
On the same count and under the same terms, then `Cc1[nH]c(C)c(-c2ccc(-c3ccc(C(F)(F)F)cc3C(F)(F)F)nc2)c(=O)c1Br`, with 0.14%; and `CNC(=O)C1Cc2c([nH]c3c(C)cccc23)C2(N1)C(=O)Nc1ccc(OC(F)(F)F)cc12` (stereo not given), with 3.8%.
Still for that read-out and setting: then `FC(F)(F)c1cccc2c(NN=Cc3ccccc3)ccnc12`, with 1.42%.
On to `CCC(C)NS(=O)(=O)c1ccc2nc(Nc3ccc(C)cc3)n([C@H](C)C(C)(C)C)c2c1` (stereo not given in full), for which the inhibition was -0.82%.
`CCCCCCOc1ccc(C(=O)N[C@H]2CCN(CCCCCNC(=O)/C=C/c3ccc(Cl)c(Cl)c3)C2)cc1`: the inhibition was 1.12%.

The record behind these values is ChEMBL document CHEMBL3433997, “St. Jude Leishmania screening dataset” (2016).
